{"source": "PubChem BioAssay (Tox21)", "note": "Records with an inconclusive call do not appear. The source made the active and inactive calls. Calls follow the shape of the dose curve; as a rule, active = well fitted activation curve with a large enough effect in the signal ratio in the repeat runs (not every such curve was filed as active); inconclusive = weak or mixed curves, or effect the other way; inactive = no such curve, though single readings can be large or run the other way; the % refers to the signal ratio.", "data": [{"molecular_target": "Glucocorticoid receptor (Homo sapiens) (UniProt P04150)", "sequence (P04150 whole entry, looked up)": "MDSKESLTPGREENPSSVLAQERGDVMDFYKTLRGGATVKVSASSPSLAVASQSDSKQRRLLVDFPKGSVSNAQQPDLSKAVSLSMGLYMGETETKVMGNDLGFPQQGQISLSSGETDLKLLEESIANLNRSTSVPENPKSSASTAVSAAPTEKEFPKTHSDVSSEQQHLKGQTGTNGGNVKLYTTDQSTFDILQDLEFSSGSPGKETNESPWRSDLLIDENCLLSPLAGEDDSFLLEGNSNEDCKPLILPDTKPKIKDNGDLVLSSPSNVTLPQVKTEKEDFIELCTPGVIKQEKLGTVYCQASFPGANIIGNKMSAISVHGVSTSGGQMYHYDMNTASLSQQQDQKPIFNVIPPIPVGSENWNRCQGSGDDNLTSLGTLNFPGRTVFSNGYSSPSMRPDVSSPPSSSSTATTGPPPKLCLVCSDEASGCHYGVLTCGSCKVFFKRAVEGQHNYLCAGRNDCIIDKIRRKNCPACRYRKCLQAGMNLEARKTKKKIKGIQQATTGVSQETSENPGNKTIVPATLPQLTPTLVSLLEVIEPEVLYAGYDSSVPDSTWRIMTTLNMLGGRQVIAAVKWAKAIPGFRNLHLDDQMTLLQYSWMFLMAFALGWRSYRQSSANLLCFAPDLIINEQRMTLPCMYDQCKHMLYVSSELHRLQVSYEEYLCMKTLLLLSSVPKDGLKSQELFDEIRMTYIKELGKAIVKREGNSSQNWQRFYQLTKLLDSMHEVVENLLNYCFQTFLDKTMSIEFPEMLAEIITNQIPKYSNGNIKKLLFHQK", "test": "qHTS assay to identify small molecule agonists of the glucocorticoid receptor (GR) signaling pathway (AID 720691)", "details": "GR-bla HeLa, beta-lactamase reporter ratio, 18 h; series mostly up to 62.4 µM", "from_the_text": "U.S. Tox21 Program National Center for Advancing Translational Sciences [NCATS] NIH Chemical Genomics Center [NCGC] U.S. Environmental Protection Agency [EPA] National Institutes of Environmental Health Sciences [NIEHS] National Toxicology Program [NTP] U.S. Food and Drug Administration [FDA] Tox21 Assay Overview: The Glucocorticoid receptor (GR) is one of the members of the nuclear receptor family of ligand-dependent transcription factors. GR plays a critical role in carbohydrate, protein and lipid metabolisms and programmed cell death. CellSensor GR-bla HeLa cell line (Invitrogen) contains a beta-lactamase reporter gene under the control of the glucocorticoid response element stably integrated into HeLa cells, a cervical cancer cell line that expresses glucocorticoid receptor. The activation of the reporter gene under culture conditions can be detected by fluorescence intensity. This cell line has been used to screen the Tox21 10K compound library and to identify the compounds that activate the GR signaling.\nTox21 Assay Protocol Summary: The GR-bla HeLa cells were dispensed at 1500 cells/6 ul/well in 1536-well black wall/clear bottom plates using a Multidrop Combi (ThermoFisher Scientific, Waltham, MA) dispenser. After the assay plates were incubated at a 37 C/5% CO2 incubator for 4 hours, 23 nL of compounds dissolved in DMSO, positive controls or DMSO only was transferred to the assay plate by a pintool station (Kalypsys, San Diego, CA). The plates were incubated at 37 C for 18 hours. After 1 uL of LiveBLAzerTM B/G FRET substrate was added using a Flying Reagent Dispenser (Aurora Discovery, San Diego, CA), the plates were incubated at room temperature for 2 hours, and fluorescence intensity was measured by an Envision plate reader (PerkinElmer, Shelton, CT).", "values": [{"compound": "CC(=O)OCc1ccccc1", "outcome": "inactive"}, {"compound": "Cc1ccc(S(=O)(=O)N=C=O)cc1", "outcome": "inactive"}, {"compound": "C=C(C)CNCC", "outcome": "inactive"}, {"compound": "CC1(C)CC(N)CC(C)(CN)C1", "note": "(stereo not given)", "outcome": "inactive"}, {"compound": "CC(C)OP(=O)(CP(=O)(OC(C)C)OC(C)C)OC(C)C", "outcome": "inactive"}, {"compound": "Cc1ccc(C(C)C)c(O)c1", "outcome": "inactive"}, {"compound": "Cc1ccc2ncccc2c1", "outcome": "inactive"}, {"compound": "CCOCC(=O)O", "outcome": "inactive"}, {"compound": "C=C(C)[C@H]1CC=C(C)C(=O)C1", "outcome": "inactive"}, {"compound": "O=C1C(c2[nH]c3ccccc3c2O)=Nc2ccccc21", "outcome": "inactive"}, {"compound": "Cc1ccc([N+](=O)[O-])cc1S(=O)(=O)O", "outcome": "inactive"}, {"compound": "CC(=O)OCCOC(C)=O", "outcome": "inactive"}, {"compound": "CSc1ccc(Cl)cc1", "outcome": "inactive"}, {"compound": "CC(O)CC(C)(C)O", "note": "(stereo not given)", "outcome": "inactive"}, {"compound": "CCOC(=O)c1ccc(N)cc1", "outcome": "inactive"}, {"compound": "O=c1[nH]cnc2[nH]ncc12", "outcome": "inactive"}, {"compound": "C[C@]12CC[C@@H]3c4ccc(O)cc4CC[C@H]3[C@@H]1C[C@@H](O)[C@@H]2O", "outcome": "inactive"}, {"compound": "COc1ccc([N+](=O)[O-])cc1N", "outcome": "inactive"}, {"compound": "CC(C)(C)c1cc(Cc2cc(C(C)(C)C)c(O)c(C(C)(C)C)c2)cc(C(C)(C)C)c1O", "outcome": "inactive"}, {"compound": "O=S(=O)(O)c1ccccc1", "outcome": "inactive"}, {"compound": "CNC(=O)Oc1ccc2c(c1)[C@]1(C)CCN(C)[C@@H]1N2C", "outcome": "inactive"}, {"compound": "O=C(O)Cn1c(=O)n(Cc2ccc(Br)cc2F)c(=O)c2ccc(Cl)cc21", "outcome": "inactive"}, {"compound": "c1ccc2c(c1)Cc1ccccc1-2", "outcome": "inactive"}, {"compound": "CC(C)=CCl", "outcome": "inactive"}, {"compound": "Nc1nc(N)nc(-c2ccccc2)n1", "outcome": "inactive"}, {"compound": "CC(=O)OC1CC(C)OC(C)O1", "note": "(stereo not given)", "outcome": "inactive"}, {"compound": "CCCCOC(=O)c1ccc(N)cc1", "outcome": "inactive"}, {"compound": "N#Cc1ccccc1", "outcome": "inactive"}, {"compound": "CC(=O)CCC=C(C)C", "outcome": "inactive"}, {"compound": "CN(C)c1ccc(Cc2ccc(N(C)C)cc2)cc1", "outcome": "inactive"}, {"compound": "OCc1ccccc1", "outcome": "inactive"}, {"compound": "CCCCCCCCCCCC(=O)OC", "outcome": "inactive"}, {"compound": "CCO[Si](CCC#N)(OCC)OCC", "outcome": "inactive"}, {"compound": "CCCCCCO", "outcome": "inactive"}, {"compound": "C=CC(=O)OCCC(=O)O", "outcome": "inactive"}, {"compound": "COCCOC(=O)c1ccccc1C(=O)OCCOC", "outcome": "inactive"}, {"compound": "O=C(OCC1CCC2OC2C1)C1CCC2OC2C1", "note": "(stereo not given)", "outcome": "inactive"}, {"compound": "c1ccc(Oc2ccccc2)cc1", "outcome": "inactive"}, {"compound": "CC(=O)Oc1ccc(C)cc1", "outcome": "inactive"}, {"compound": "CC(C)(Oc1ccc(CCNC(=O)c2ccc(Cl)cc2)cc1)C(=O)O", "outcome": "inactive"}]}]}
